# The list is not random: actives were taken first. Their share in the collection is about 1.3%.
# NCOA3 inh = inhibitors of human steroid receptor coactivator 3 (SRC3); Q9Y6Q9; HEK293 GAL4-SRC3 luciferase reporter, luminescence; inhibition, % at 3.6 µM; 360,000 tested, 0.17% active; AID 588352;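 active means inhibition above a per-campaign cutoff, the mean of all compounds plus 3 SD, cut at about 60% in these data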;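 further: 0% = DMSO-treated cells and 100% = gossypol-treated cells at 36 µM; higher means less SRC3-driven luciferase light from the GAL4 reporter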
# NCOA2 inhibitor = human SRC2 (NCOA2) inhibition; HEK293 GAL4-SRC2 luciferase reporter, luminescence; inhibition, % at 9 µM; 370,000 tested, 0.17% active;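 active means inhibition above the mean inhibition of all tested compounds plus 3 SD, set per campaign, cut at about 52% in these data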;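 further: 0% = DMSO treated cells and 100% = cells given Gossypol at 36 µM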
# Gli-Sufu antag = Gli-Sufu pathway antagonism | Sufu-KO-LIGHT fibroblasts, Gli luciferase reporter luminescence | inhibition, % at 5 µM | 340,000 tested, 0.74% active | AID 588413;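 active means inhibition above about 55%, limit read from the data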;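 further: 0% = DMSO-treated cells and 100% = wells with medium but no cells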
# LRH-1 inv ag = suppresses constitutive activity of human LRH-1 | inhibition, % at 3.6 µM | HEK293T StAR-luciferase reporter, LRH-1 transfected, 24 h | 360,000 tested, 0.13% active | O00482;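 active means inhibition above the mean inhibition of all tested compounds plus 3 SD, cut at about 73% in these data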;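 further: 0% = DMSO wells and 100% = reporter-only cells lacking LRH-1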
# SRC1 inh = inhibitors of human steroid receptor coactivator 1 (SRC1); AID 588354; HEK293 GAL4-SRC1 luciferase reporter, luminescence; 360,000 tested, 0.12% active; inhibition, % at 3.6 µM;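 active means inhibition above the campaign mean plus 3 SD, with each screening campaign given its own cutoff, cut at about 60% in these data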;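 further: 0% = DMSO treated cells and 100% = gossypol at 36 µM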
# COUP-TFII inh = inhibitors of human COUP-TFII (NR2F2); P24468; HEK293T NGFI-A luciferase reporter, luminescence; inhibition, % at 8.6 µM; 370,000 tested, 0.7% active; AID 686940;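 active means inhibition above a per-plate cutoff, mean inhibition of test wells between control levels plus 3 SD, cut at about 38% in these data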;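 further: cells cotransfected with COUP-TFII expression vector driving the NGFI-A reporter; 0% = median of COUP-TF2 test wells and 100% = reporter-only cells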
# VP16 Luc counter = counter-screen for COUP-TFII antagonists: inhibitors of VP16. shares compounds with COUP-TFII inh. HEK293 Gal4-VP16 luciferase reporter, luminescence. inhibition, % at 8.5 µM. 2,500 tested, 25% active; in the data active means inhibition above about 13%
# NR2F2 inh conf = COUP-TFII (NR2F2) inhibition, confirmation assay | inhibition, % at 8.5 µM | HEK293 NGFI-A luciferase reporter, luminescence | shares compounds with COUP-TFII inh | AID 687008 | 2,500 tested, 45% active;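 active means mean inhibition over three repeats above a set limit taken from the earlier primary screen, cut at about 38% in these data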;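 further: 100% = cells given the luciferase reporter alone without the COUP-TF2 vector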
# Active calls of the source: *; / = not tested or not shown.
SMILES,NCOA3 inh,NCOA2 inhibitor,Gli-Sufu antag,LRH-1 inv ag,SRC1 inh,COUP-TFII inh,VP16 Luc counter,NR2F2 inh conf
COc1ccc(-c2coc3c(C(=O)NCc4ccc(OC)c(OC)c4)cccc23)c(C)c1,18,14,/,62,28,79*,6,69*
COc1cc(NC(=O)Cn2c(C)cc3ccccc3c2=O)cc(OC)c1OC,-45,-23,2,15,11,-18,/,/
CC(=O)c1cn(CC(=O)Nc2c(C)cccc2C)c2ccccc12,22,20,-9,19,15,37,/,/
Nc1ccn([C@@H]2O[C@H](CO)[C@@H](O)[C@@H]2O)c(=O)n1,30,22,40,8,13,10,/,/
CN1CCCN(C(=O)C2CCN(c3ncnc4c3sc3cccc(F)c34)CC2)CC1,/,-10,/,/,/,-2,/,/
O=C(Nc1ccc(Cl)cc1)c1csc(COCCO)n1,-61,-5,/,-54,-34,4,/,/
COc1ccc(N2CCN(S(=O)(=O)c3ccc4c(c3)NC(=O)C(C)S4)CC2)cc1 (stereo unspecified),4,20,-5,10,6,42*,-8,11
CN(C)CCCNS(=O)(=O)c1ccc(NC2CCCCCC2)c([N+](=O)[O-])c1,12,14,36,25,9,53*,5,39*
Cc1ccc(NC(=O)N2CCc3ccccc32)cc1,-81,-32,-118,-123,-84,-30,/,/
NS(=O)(=O)c1ccc(CCNc2nn3c(-c4cccc(OC(F)(F)F)c4)cnc3s2)cc1,7,-14,/,5,24,71*,14*,57*
N#Cc1cccc(NCC(=O)Nc2cccc(S(=O)(=O)N3CCCCC3)c2)c1,10,-15,7,-7,8,-15,/,/
CCCCCCCCn1c2c(c(=N)c3ccccc31)CCC2,78*,20,91*,84*,24,90*,13*,73*
O=C(N1CCC(n2nc(-c3ccccc3)oc2=O)CC1)C1(c2ccccc2)CCCC1,/,/,/,/,/,-2,/,/
COc1ccccc1C(=O)NCCNc1nc2cc(C)cc(C)c2cc1C#N,-1,-5,5,-4,-7,5,/,/
Cc1ccc(C(=O)O/N=C(\N)c2ccccn2)c(C)c1,70*,77*,73*,72,57,78*,65*,84*
COC(=O)c1ccc(CSc2nnc(CS(=O)Cc3ccc(Br)cc3)n2-c2ccccc2)cc1 (stereo unspecified),11,16,29,19,-4,39*,0,15
Cn1c(=O)cc(OCCCC(=O)Nc2cc(-c3ccncc3)ccn2)c2ccccc21,/,/,/,/,/,46*,23*,40*
CCC1CSC(Nc2ccc(C(=O)/C=C/c3ccc(OC)c(OC)c3)cc2)=N1 (stereo unspecified),16,36,7,-5,-2,61*,-7,33
CN1CCN(c2ccc(NC(=O)N3CCc4ccccc43)cc2)CC1,53,37,48,35,57,62*,-11,63*
CC1=C(C(=O)Nc2cc(C(=O)NCc3ccccc3)ccc2C)SCCO1,7,10,/,23,-12,-17,/,/
CN1CCCCC(NC(=O)c2ccccc2)C1=O (stereo unspecified),/,-10,/,/,/,15,/,/
COc1ccc(NC(=O)Cn2cc(C(C)=O)c3ccccc32)cc1,23,23,44,31,19,48*,-1,21
Cc1cccc(C)c1OCc1cc(C(=O)N(Cc2c(C)nn(C)c2C)C2CC2)no1,23,10,44,12,19,51*,0,32
COc1ccc(C(=O)O/N=C(\N)c2ccccn2)cc1,-38,42,-25,-22,-33,48*,-168,-104
O=C(Nc1ccc(F)c(F)c1)c1ccc(F)c(S(=O)(=O)N2CCC3(CC2)OCCO3)c1,16,2,23,5,13,39*,-4,18
SMILES,NCOA3 inh,NCOA2 inhibitor,Gli-Sufu antag,LRH-1 inv ag,SRC1 inh,COUP-TFII inh,VP16 Luc counter,NR2F2 inh conf
COC(=O)c1cccc(Cn2ccc3ccc(-c4ccc5ccn(C(=O)c6ccccc6)c5c4)cc32)c1,/,-14,/,/,/,-16,/,/
O=C(c1cc(COc2ccc3ncccc3c2)on1)N1CCCC1,1,-13,36,4,-8,46*,-40,24
O=C(Nc1cccc(O)c1)c1cc(-c2ccc3c(c2)OCO3)on1,-18,19,-152,-51,-21,43*,-2,16
Cn1c(-c2ccccn2)[n+](C)c2ccccc21,16,31,3,7,-18,15,/,/
C[C@H]1[C@@H](OC(=O)Nc2ccc(Br)cc2)CC[C@@]23CCCN2C(=O)CCC[C@@H]13,/,/,/,/,/,1,/,/
COC(=O)C1=C(C)N(Cc2ccc(Cl)cc2)C(=S)NC1c1ccc(Br)cc1 (stereo unspecified),/,-8,/,/,/,8,/,/
COc1ccc(-n2c(SCC(=O)Nc3ccc(S(=O)(=O)Nc4nccs4)cc3)nnc2-c2ccco2)cc1,/,-17,/,/,/,-3,/,/
CC(C)(C)c1ccc(-c2nnc(SCC(=O)Nc3ccccc3-c3ccccc3)n2Cc2ccco2)cc1,/,-20,/,/,/,11,/,/
O=C(C1CCCN1S(=O)(=O)c1ccc(F)cc1)N1CCc2ccccc2C1 (stereo unspecified),/,8,/,/,/,19,/,/
Cc1nc(N)nc(N)c1/C=C/C(C)(C)c1ccc(Cl)cc1,49,22,/,45,70*,47*,28*,23
CC(C)(C)NCC(=Cc1ccccc1)C(=O)c1ccccc1,56,68*,17,82*,51,72*,48*,80*
O=C(C1CCN(S(=O)(=O)c2ccc3[nH]c(=O)oc3c2)CC1)N1CCCN(Cc2ccccc2)CC1,/,-17,/,/,/,14,/,/
CCC(NC(=O)c1cccc2c1C(=O)N(Cc1cccnc1)C2)c1ccccc1 (stereo unspecified),/,11,/,/,/,10,/,/
Cc1cc(N2CCN(C(=O)OC(C)(C)C)C[C@@H]2C)ccc1N1CCN(Cc2ccccc2)[C@H](C)C1,/,19,/,/,/,23,/,/
CCCCOc1ncnc2c1[nH]c1ccccc12,10,-8,-10,12,-6,49*,-60,33
COc1ccc(C2CCC3(CCC(=O)N3CCOC(=O)NCc3ccc(Cl)cc3)CC2)cc1 (stereo unspecified),/,23,/,/,/,40*,2,16
c1nc(NCc2ccc3c(c2)OCO3)c2cc(-c3ccoc3)ccc2n1,60,27,-30,17,51,39*,-19,10
Cc1ccc(S(=O)(=O)N(C)c2ccc(C(=O)N3CCN(Cc4ccc5c(c4)OCO5)CC3)cc2)cc1,10,22,14,33,29,56*,5,39*

# Bioassay records as filed in PubChem BioAssay.
